# Laboratory results from PubChem BioAssay AID454 (Sanford-Burnham Center for Chemical Genomics, 2006).
# The whole screen tested about 10,000 compounds, of which about 25 (0.2%) were called active.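 How the source made its calls: active means compound among top-ranked inhibitors of TNF-induced VCAM-1 adhesion protein staining, with the hit upheld by image or statistical review; inactive means the rest, including hits rejected on review.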 This excerpt belongs to a sample that is enriched for actives.
# Test: inhibitors of TNFa-induced VCAM-1 surface display, cell-based, plate reader, pooled HUVEC, TNFa stimulus (AID 454)
# Details: HUVEC TNFa-induced VCAM-1 surface immunofluorescence; hits give high values,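 compound tested at 5 µM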
row,SMILES,inhibition
1,OC1(c2cccc(C(F)(F)F)c2)CCNCC1,inactive
2,CC1CCCN(S(=O)(=O)c2ccc(C(=O)Nc3nnc(-c4ccccc4Cl)o3)cc2)C1 (configuration not stated),77.1% (active)
3,Cc1ccc(S(=O)(=O)N2CCCC2)cc1S(=O)(=O)N1CCCC1,inactive
4,C/C(=C\c1cc(C(=O)O)c(C)o1)CO,inactive
5,CCN1CCN(Cc2ccc(NC(=O)Nc3ccc(SC)cc3)cc2)CC1,inactive
6,Cc1cc(C)nc(NC(=O)c2ccc(OC(C)C)cc2)n1,inactive
7,CSc1ccc(Cn2nnc(C(=O)NCc3ccccc3)c2N)cc1,inactive
8,COc1ccc(CCn2c(N)c(C#N)c3nc4ccccc4nc32)cc1OC,inactive
9,CCOC(=O)c1ccccc1NC(=O)c1ccc2c(=O)n3c(nc2c1)CCCCC3,inactive
10,Cc1cnc(C(=O)Nc2ccc(N3CCOCC3)cc2)cn1,inactive
11,CCC(C(=O)NC(C)CCc1ccco1)n1nc(C)n2c(cc3occc32)c1=O (configuration not stated),inactive
12,CCOC(=O)c1[nH]c(C)c(C(=O)Nc2ccc(C)c(Cl)c2)c1C,inactive
13,CCOc1cc(-c2nc3ccccn3c2NCC2CCCO2)ccc1O (configuration not stated),inactive
14,COc1ccc(-c2cc(C(=O)NCc3ccc(Cl)cc3)no2)cc1OC,inactive
15,O=C(CN(c1ccc(F)cc1)S(=O)(=O)c1ccc2c(c1)OCCO2)Nc1cccnc1,inactive
16,CCOc1cccc(Oc2ccc(C(F)(F)F)cn2)c1,inactive
17,CCOC(=O)CS(=O)(=O)c1nc(-c2ccccc2)cc(C(F)(F)F)n1,inactive
18,COC(=O)c1[nH]c2ccccc2c1NC(=O)CN1CCC(C(N)=O)(N2CCCCC2)CC1,inactive
19,COCC(C)NC(=O)CCS(=O)(=O)c1nc(-c2ccc(OC)cc2)cc(C(F)(F)F)n1 (configuration not stated),91.4% (active)
20,COC(=O)CC1SCCNC1=O (configuration not stated),inactive
21,COc1cccc(NC(=O)N2CCC(N3CCCCC3)CC2)c1,inactive
22,O=C(Nc1nc2c(s1)CCc1ccccc1-2)c1cccs1,inactive

row,SMILES,inhibition
1,CC(C)(C)C1=Nn2c(nnc2-c2n[nH]c3c2CCC3)SC1,inactive
2,CCOC(=O)c1cc2c(=O)n3ccccc3nc2n(CC(C)C)c1=NC(=O)c1ccco1,inactive
3,Cc1c(C)c2ccc(OC3CCCCC3=O)cc2oc1=O (configuration not stated),inactive
4,O=C(COc1ccccc1Cl)NCc1ccco1,inactive
5,COc1ccc(-c2nc3c(c(=O)n(C)c(=O)n3C)n2CC2CC(c3ccccc3)=NO2)cc1OC (configuration not stated),73.1% (active)
6,CCc1oc2ccccc2c1C(=O)c1cc(Br)c(O)c(Br)c1,inactive
7,Cn1nc(-c2ccc(N3CCCCC3)c(NC(=O)c3ccco3)c2)c2ccccc2c1=O,83.4% (active)
8,Oc1c(C(c2ccccc2)N2CCc3ccccc3C2)sc2ncnn12 (configuration not stated),inactive
9,CCN(CC(=O)Nc1ccc2c(c1)CCC2)Cc1nc2ccccc2c(=O)[nH]1,inactive
10,COc1ccc(C(=O)Cn2nnc(-c3cccs3)n2)cc1,inactive
11,Cn1c(SCc2cccc3ccccc23)nnc1-c1ccco1,inactive
12,O=C(c1ccccc1)c1ccc(N2CCOCC2)c(NC(=O)c2ccco2)c1,inactive
13,Cc1cccn2c(=O)c3cc(C#N)c(=NC(=O)c4ccncc4)n(Cc4ccco4)c3nc12,inactive
14,CCC(C)NC(=O)CC1Oc2ccc(C)cc2NC1=O (configuration not stated),inactive
15,CCOC(=O)c1nn(-c2sc(C(=O)OC)c(C)c2C(=O)OC)cc1O,inactive
16,COc1ccccc1CC(=O)NCc1ccc2c(c1)OCO2,inactive
17,COc1ccc(CNc2oc(-c3cccc4ccccc34)nc2C#N)cc1,inactive
18,COC(=O)c1cc(=O)n(Cc2ccc3c(c2)OCO3)c(=Nc2ccccc2)s1,96% (active)
19,Cc1ccc(-n2c(=O)[nH]c3c(C(N)=O)nc(CC(C)C)nc32)cc1,inactive
20,COc1ccc(-c2cc(C(F)(F)F)nc(SCCC(=O)N3CCOCC3)n2)cc1,inactive
21,Cn1c(=O)cc(OCCCC(=O)N2CCCCC2)c2ccccc21,101% (active)
22,O=C(CN(c1ccc(F)cc1)S(=O)(=O)c1ccc2c(c1)OCCO2)Nc1ccc2c(c1)OCO2,inactive

row,SMILES,inhibition
1,Cc1nnc(SCC(=O)N2c3ccccc3CC2C)s1 (configuration not stated),inactive
2,CCc1ccc2[nH]c(=O)c(C(c3nnnn3CC3CCCO3)N3CCCc4ccccc43)cc2c1 (configuration not stated),93.2% (active)
3,CCC1CCCCN1S(=O)(=O)c1ccc(C(=O)Nc2nnc(-c3ccccc3Cl)o2)cc1 (configuration not stated),inactive
4,CCCc1cc(Nc2cccc(OC)c2)n2ncnc2n1,inactive
5,Cc1ccc(C)c2[nH]c(=O)c(CCNC(=O)c3ccc(S(=O)(=O)N(C)C)cc3)cc12,inactive
6,Cc1ccc(-c2cc(C(F)F)nc(N3CCC(C)CC3)n2)cc1,inactive
7,COC(=O)C1=C(C)NC(=O)C1(NC(=O)c1cccnc1)C(F)(F)F (configuration not stated),inactive
8,O=C1c2ccccc2C(Nc2ccc(F)c(Cl)c2)N1Cc1ccco1 (configuration not stated),inactive
9,Cc1cccc(NC(=O)c2cc(NC(=O)c3ccco3)ccc2N2CCCCC2)c1,inactive
10,O=S(=O)(Nn1cnnc1)c1ccccc1Cl,inactive
11,Cn1c(=O)c2c(nc(NCCCO)n2CCc2ccccc2)n(C)c1=O,inactive
12,Clc1ccc(C2=Nn3c(nnc3-c3n[nH]c4c3CCC4)SC2)cc1Cl,106% (active)
13,O=C(CCSc1nccn1Cc1ccccc1)N1CCOCC1,inactive
14,Cc1cc(C)nc(SC2=CS(=O)(=O)c3ccccc32)n1,91% (active)
15,COc1cccc(Cn2c(Oc3ccccc3)nc3c2c(=O)n(C)c(=O)n3C)c1,inactive
16,O=C(NCCC1=CCCCC1)c1cc2c(s1)CS(=O)(=O)C2,inactive
17,C#CCNc1c(C)c(C)nc2ncnn12,inactive
18,CCOC(=O)c1[nH]c2ccc(C)cc2c1NC(=O)CN1CCCCC1,inactive
19,CCCCNC(=O)OC(C)CNC(=O)Oc1cccc(C)c1 (configuration not stated),inactive
20,COc1cccc(OCCn2ccnc2)c1,inactive
21,CC1=CCC2C(=O)N(c3nc(C)cc(C)n3)C(=O)C2C1 (configuration not stated),inactive
22,Cc1ccc2nc(NC(=O)Cn3cc4c(n3)CCCCC4)sc2c1,inactive

row,SMILES,inhibition
1,Cc1cc(C)nc(SCc2nnc(SCc3ccccc3Cl)o2)n1,inactive
2,CCOc1ccc2[nH]c(=O)c(C(c3nnnn3CC3CCCO3)N3CCc4ccccc4C3)cc2c1 (configuration not stated),inactive
3,CSc1ccccc1NC(=O)CN(c1ccccc1)S(=O)(=O)N(C)C,inactive
4,Cc1cc(C)nc(NS(=O)(=O)c2ccc(NC(=O)Cn3c(=O)oc4ccccc43)cc2)n1,inactive
5,CC1(C)Cc2c(sc3c2c(=N)n(Cc2ccco2)c(=O)n3Cc2ccccc2)CO1,inactive
6,CCC(=O)N(Cc1ccco1)c1nc(-c2cc(OC)ccc2OC)cs1,inactive
7,CCOc1ccc(NC(=O)CN2CCN(CC(=O)c3ccc(OCC)cc3)CC2)cc1,inactive
8,COc1cc(C2N=C(c3ccccc3)NO2)cc(Br)c1O (configuration not stated),inactive
9,Cn1c(C(=O)NCCN2CCN(c3ccccc3F)CC2)cc2c(=O)n(C)c3ccccc3c21,inactive
10,CCOc1cc2[nH]c(=S)n(CC3CCCO3)c(=O)c2cc1OCC (configuration not stated),inactive
11,COCCCNC(=O)CCn1c(=O)c2ccccc2n(CC(=O)Nc2ccc(C)cc2C)c1=O,inactive
12,C=C(Cl)COc1ccc2c(C)cc(=O)oc2c1,inactive
13,COc1cc(/C=C/C(=O)CC(=O)/C=C/c2ccc(O)c(OC)c2)ccc1O,85.5% (active)
14,COc1ccc(Cc2nc(-c3ccc(NC(=O)c4cccnc4)cc3)no2)cc1,inactive
15,CCOC(=O)c1sc(Nc2nc3c(OC)cccc3s2)nc1C,73.7% (active)
16,Cc1ccc(S(=O)(=O)N2CCCC2C(=O)n2nc(C)cc2C)cc1 (configuration not stated),inactive
17,Cc1nc2sc3c(c2c(=O)o1)CCC3,inactive
18,O=C(Cn1nc(-c2ccc(Cl)cc2)ccc1=O)NCCCN1CCN(Cc2ccccc2)CC1,inactive
19,Cn1c(=O)cc(OCCCC(=O)Nc2ccc3c(c2)OCCO3)c2ccccc21,inactive
20,COC(=O)c1sc(NC(=O)COc2ccccc2OC)nc1C,inactive
21,CC(Oc1ccc(Cl)cc1Cl)c1nc(-c2ccc(NC(=O)c3cccnc3)cc2)no1 (configuration not stated),72% (active)
22,COc1ccc(C2=Nn3c(nnc3-c3ccccc3)SC2)cc1OC,inactive

row,SMILES,inhibition
1,Oc1ccc(Nc2nc(-c3ccc(O)cc3)cs2)cc1,106% (active)
2,COc1ccc(N(CC(=O)Nc2cc(C)ccc2C)S(=O)(=O)c2c(C)nn(C)c2C)cc1,inactive
3,COC(=O)c1[nH]c2cc(OC)ccc2c1NC(=O)CCN1CCCCC1,inactive
4,O=C(NC1CC1)c1cccc(Nc2ccc(-c3ccc4c(c3)OCCO4)nn2)c1,inactive
5,CCCCc1oc2ccccc2c1C(=O)c1cc(I)c(OCCN(CC)CC)c(I)c1,85.9% (active)
6,CN(c1ccc(OCc2nnc(-c3ccccc3)o2)cc1)S(=O)(=O)c1ccccc1,inactive
7,COc1ccccc1Nc1nc(N)nc(CN2CCN(c3ccccc3F)CC2)n1,inactive
8,Cc1cc(NC(=O)c2cc(-c3ccco3)on2)n(-c2ccccc2)n1,inactive
9,CC(=O)Oc1ccc(CCC(C)OC(C)=O)cc1 (configuration not stated),inactive
10,CC(=O)Nc1nc(C)c(-c2csc(Nc3ccc(O)cc3)n2)s1,inactive
11,COc1ccc(CN2C(=O)[C@@H]3C(c4ccc(F)cc4)=NO[C@@H]3C2=O)cc1,inactive
12,Cc1ccc(-c2nc3cnccn3c2Nc2ccc3c(c2)OCO3)o1,inactive
13,O=c1nc(N2CCCC2)nc(Nc2ccccc2)[nH]1,inactive
14,CN1C(=O)C(CC(=O)N2CCN(C(c3ccccc3)c3ccccc3)CC2)N(C)C1=O (configuration not stated),inactive
15,CCCn1c(NC(=O)C2COc3ccccc3O2)nc2ccccc21 (configuration not stated),inactive
16,COc1cc(OC)c2c(c1)OC(c1ccc(OC)c(OC)c1)C(O)C2=O (configuration not stated),inactive
17,Cc1ccccc1-c1nc(CN2CCC(C(=O)NCc3cccnc3)CC2)c(C)o1,inactive
18,O=S(=O)(Nc1ccccn1)c1ccc(Oc2ccccc2)cc1,inactive
19,O=c1[nH]c2sc3c(c2c2nncn12)CCCC3,inactive
